High-throughput results (PubChem BioAssay)
Anthrax LF inh2 – Bacillus anthracis LF protease inhibitors, primary screen, biochemical, multiplex microsphere, MLPCN library. Lethal factor (Bacillus anthracis), P15917. multiplex microsphere protease cleavage assay. inhibition, % at 10 µM. actives 0.12% (n = 360,000)
BoNT A protease – BoNT/A light chain protease inhibitors, primary screen, biochemical, flow cytometry, MLPCN library; actives 0.17% (n = 360,000); multiplex microsphere protease substrate cleavage; Botulinum neurotoxin type A light chain protease (Clostridium botulinum A str. ATCC 3502); inhibition, % at 10 µM
BoNT F protease – BoNT/F light chain protease inhibitors, primary screen, biochemical, flow cytometry, MLPCN library | Multiplex microsphere protease cleavage assay | inhibition, % at 10 µM | actives 0.22% (n = 360,000); in the data active means inhibition above about 35%, passing the limit was not always enough; inconclusive means no clear call, values can overlap the other calls
3CLpro inhibitor – SARS-CoV 3CLpro protease inhibitors, primary screen, biochemical, quenched FRET. Replicase polyprotein 1ab (Severe acute respiratory syndrome coronavirus), P0C6X7. recombinant SARS-CoV 3CLpro, quenched FRET peptide cleavage. inhibition, % at 6 µM. actives 0.14% (n = 290,000). AID 1706, 2009; in the data active means inhibition above about 12%
CCHF vOTU inh – CCHFV vOTU protease inhibitors, primary screen, biochemical, Pep-AMC substrate, fluorescence | Crimean-Congo hemorrhagic fever virus L polyprotein viral ovarian tumor (vOTU) protease … | inhibition, % at 11.5 µM | actives 0.55% (n = 370,000) | AID 651958, 2012; in the data active means inhibition above about 30%
Autofluor counter – flagged as autofluorescent in microsphere protease counterscreen; compound autofluorescence counterscreen, microsphere flow cytometry; stronger effect = higher value; AID 624483; actives 3.1% (n = 360,000); fluorescence intensity (concentration not given with the values); in the data active means fluorescence intensity above about 16000; inconclusive means no clear call, values can overlap the other calls
Of the large screens only hits and unclear results are named; the others gave an inactive call. Shown are actives, neighbours in structure and some others; about 3.9% of the full set was active somewhere. Unless noted, no stated cut-off is given here; in the data, active means inhibition above about 30%; inconclusive means no clear call, values can overlap the other calls; inactive means below that.

CN(C)CCN(C)Cc1c2ccccc2c(CN(C)CCN(C)C)c2ccccc12	BoNT A protease 33.0
CN(C)c1ccc(C2N(C(=O)N3CCOCC3)CCN2S(=O)(=O)c2ccccc2)cc1 (centres undefined)	none
COc1ccc(-c2[nH]ncc2CNC(C)c2cn(C)nc2C)c(F)c1 (centres undefined)	none
COc1ccc(NC(=O)NN2CCN(C)CC2)cc1	none
O=C(NCc1ccc(F)cc1)N[C@@H](Cc1ccccc1)C(=O)O	Autofluor counter 22456
COc1ccc(Nc2nc(-c3c(C)nc4ncccn34)cs2)cc1	none
O=C(NCCc1ccccc1)c1noc2c1CCc1ccccc1-2	Autofluor counter 17456
O=Cc1ccc(N2N=C(c3ccccc3)CC2c2ccccc2)cc1 (centres undefined)	BoNT A protease 42, BoNT F protease 53
COc1ccc(C(C)=O)cc1COC(=O)c1ccc(N)c([N+](=O)[O-])c1	none
O=C(O)c1ccc(-c2ccccc2)[nH]1	Autofluor counter 22282
CCOC(=O)N1CCC(Nc2c(-c3ccccc3)c(=O)c2=O)CC1	Autofluor counter 20189
C=CCNS(=O)(=O)c1ccc(N2C(=O)c3ccccc3C2=O)cc1	none
O=C(c1ccncc1)N(Cc1ccco1)Cc1cc2ccccc2[nH]c1=O	Autofluor counter 22113
Nc1cc(=O)[nH]c(=O)n1CCCc1ccccc1	none
CC(=O)c1cccc(NC(=O)NCCc2c[nH]c3ccccc23)c1	BoNT F protease inconclusive
CCOC(=O)C1=C(O)CCn2c1nc1ccccc12	Autofluor counter 19422 (no result: CCHF vOTU inh)
Cc1ccc2nc(-c3ccc(NC(=O)CSc4nnc(-c5cc(-c6ccc(F)cc6)n[nH]5)n4N)cc3)sc2c1	none (no result: Anthrax LF inh2, BoNT A protease, BoNT F protease, 3CLpro inhibitor, Autofluor counter)
O=C1c2cccc3c([N+](=O)[O-])ccc(c23)C(=O)N1c1nccs1	Autofluor counter 23502
CC12CCC(C(=O)NC(c3ccccc3)c3ccccc3)(OC1=O)C2(C)C (centres undefined)	Autofluor counter 22368
CCOC(=O)[C@@]12CCC3=C1N(CCC3)C(=O)[C@H](CC(=O)NCc1cccc3ccccc13)C2	none (no result: Anthrax LF inh2, BoNT A protease, BoNT F protease, 3CLpro inhibitor, Autofluor counter)
Cc1ccc(S(=O)(=O)N2C(=O)CCC2C(=O)N2CCN(C)CC2)cc1 (centres undefined)	Autofluor counter 22032
CCOC(=O)N1CCN(C(=O)/C(=C/c2ccc(OC)cc2)NC(=O)c2ccccc2)CC1	none
CCCOC(=O)Nc1ccc(N2CCCCC2)cc1	Autofluor counter 22287
C/C(=C\c1ccccc1)CN1CCN(c2ccccc2)CC1	Autofluor counter 21899
O=C(COC(=O)/C=C/c1ccco1)Nc1ccc(F)cc1Cl	none
O=S1(=O)CC(N2CCN(CCO)CC2)CN1CCc1ccccc1 (centres undefined)	none (no result: 3CLpro inhibitor)
Cc1ccccc1OCC(=O)NCc1ccccc1	none
O=c1c2ccccc2oc2nc(-c3ccco3)n(-c3ccccc3)c(=O)c12	none
CCCCC(=O)C1C(=O)NC(=O)NC1=O	Autofluor counter 19202
CC[n+]1c(C)sc2c3ccsc3ccc21	none
O=C(CCn1nnc2ccccc2c1=O)NCC1CCC(C(=O)O)CC1 (centres undefined)	Autofluor counter 24413
COc1ccc(OC)c(S(=O)(=O)N2CCC(C(=O)NCc3cccs3)CC2)c1	none (no result: Anthrax LF inh2, BoNT A protease, BoNT F protease, 3CLpro inhibitor, Autofluor counter)
O=C(Nc1nnc([C@H]2C[C@H](O)[C@@H](CO)O2)s1)Nc1cccc2c1CCCC2	none (no result: 3CLpro inhibitor)
CCOC(=O)N1CCC(Nc2c(-c3ccc(C)cc3)c(=O)c2=O)CC1	none
CCOC(=O)N1CCN(S(=O)(=O)c2ccc(C)cc2)C1c1ccc(OC)cc1 (centres undefined)	none
O=C(NCc1ccccc1)NC(=O)c1ccccc1	none
COc1cccc(OC(C)c2ccnc3nc(/N=C/N(C)C)nn23)c1 (centres undefined)	none
COc1cccc(C2=NOC(C(=O)NC3CCCCC3)C2)c1 (centres undefined)	none
Cc1csc(NC(=O)C2C3C=CC(C3)C2C(=O)O)n1 (centres undefined)	BoNT A protease inconclusive, Autofluor counter 21611
CC(C)Cn1c(SCc2nc3ccccc3c(=O)[nH]2)nc2ccccc2c1=O	Autofluor counter 19467
NS(=O)(=O)c1ccc(CCNC(=O)c2ccccc2F)cc1	Autofluor counter 16685
COc1ccc(NC(=O)Cn2cc(C(=O)c3ccco3)c3ccccc32)cc1	none
